# This is a sample that favours compounds with a hit; in the whole collection about 15% have one here.
# HCMV antiviral – human cytomegalovirus inhibition. 4.5% of 410,000 active. HFF cells, HCMV-luciferase reporter, 72 h; hits give low values. activity change, negative = inhibition, % at 57.5 µM; in the data active means activity change below about -60%; inconclusive means no clear call, values can overlap the other calls; inactive means above about -39%; further: on the % scale 0 is the no-effect control and ±100 the full control effect
#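 Luciferase read-out from HCMV-luciferase-infected HFFs (MOI 1 PFU/cell) 72 h post infection at 37C; compounds added after 16 h cell attachment; activity normalized between buffer-only basal and Salinomycin (10uM) inhibitor controls.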
# Pf growth 48h – inhibits P. falciparum growth in the first generation, 48 h. P. falciparum luciferase growth in erythrocytes, 48 h. Potency, µM (top dose mostly 28.7 µM), inactives show top-dose activity change, negative = inhibition, usual class: inhibitors. 5.9% of 310,000 active; further: potency means the concentration at half of the fitted maximal effect; on the % scale 0 is the no-effect control and ±100 the full control effect
#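 Cell-based growth assay: transgenic P. falciparum expressing firefly luciferase, cultured in red cells within RPMI 1640 containing 0.5% w/v Albumax, 24 mM bicarbonate and gentamycin. A drop in luciferase activity indicates inhibition.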
# HCV inh – inhibitors of hepatitis C virus infection. Huh7.5.1 HCVcc-Cre infection, luciferase reporter, 44 h. Potency, µM (series often up to 41.8 µM), for the others: at the highest dose activity change, negative = inhibition, hits mostly inhibitors. 3.4% of 340,000 active. AID 651820; further: potency means the concentration at half of the fitted maximal effect; on the % scale 0 is the no-effect control and ±100 the full control effect
#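 Cells seeded at 1,000/well and cultured 4 h, then compounds added followed by HCVcc-Cre virus (~0.5 moi). After 44 h further culture, luciferase substrate was added, plates held 15 min at room temperature, and luminescence read for 15 sec.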
# Sm TGR block – blocks Schistosoma mansoni thioredoxin glutathione reductase; Q962Y6; purified TGR, DTNB reduction, TNB absorbance 405 nm; Potency, µM (top dose mostly 114 µM), inactives show top-dose activity change, negative = inhibition, hits mostly inhibitors; 3% of 360,000 active; AID 485364; further: potency means the concentration at half of the fitted maximal effect; on the % scale 0 is the no-effect control and ±100 the full control effect; nearly all actives have a fitted effect of over 60% in size
#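 First, TGR (20 nM dispensed) and NADPH were mixed with compound. Second, a 15 min room-temperature incubation followed. Third, further NADPH and then DTNB were added to start the reaction. Finally, TNB absorbance was monitored kinetically.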
# SARS PLpro yeast – inhibitors of SARS-CoV papain-like protease in yeast; S. cerevisiae expressing SARS-CoV PLpro, growth rescue; Potency, µM (titrated, usually from 32.9 µM), for the others: at the highest dose activity, positive = growth rescue, usual class: activators; 0.19% of 330,000 active; AID 485353; calls by dose curve; further: potency means the concentration at half of the fitted maximal effect; 0% is about no effect; nearly all actives have a fitted effect of over 55% in size
# Pf growth 96h – P. falciparum growth inhibition at 96 hour, primary screen for plastid delayed-death inhibitors; Potency, µM (titrated, usually from 28.7 µM), for the others: at the top dose activity change, negative = inhibition, usual class: inhibitors; P. falciparum luciferase reporter growth, 96 h; AID 504834; 6.9% of 320,000 active; further: potency means the concentration at half of the fitted maximal effect; on the % scale 0 is the no-effect control and ±100 the full control effect
#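 Luminescence readout: decreased luciferase signal marks inhibited growth of reporter-expressing P. falciparum in infected red cells (2% hematocrit, 0.05% parasitemia final), exposed to compound two generations (96 h, 37 C, 5% CO2).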
# * marks the source's active call; other numbers are inactive results; ? = inconclusive; · = no result shown; [ ] = another dose, or the depositor's remark. Unless noted, the call rests on the fitted dose curve; in most records, active means well fitted curve in the direction sought with a large enough effect; inconclusive means small, poorly fitted or top-dose-only effect, or another doubt; inactive means no such curve, though single readings can be large; an effect the other way counts as inactive or inconclusive.
SMILES,HCMV antiviral,Pf growth 48h,HCV inh,Sm TGR block,SARS PLpro yeast,Pf growth 96h
COC(=O)c1sc2ncccc2c1OCc1cccc(Cl)c1,-102.0*,5.4%,-2.8%,9.5%,-11.3%,0.0%
CC1CCN(c2ccc(NC(=O)c3ccc([N+](=O)[O-])o3)cc2)CC1,-97.5*,?,?,-3.3%,-18.0%,-6.1%
O=C1/C(=C/c2ccc(N3CCOCC3)o2)SC(=Nc2ccccc2)N1CCc1c[nH]c2ccccc12,·,9.28µM*,3.16µM*,8.91µM*,-33.6%,1.65µM*
Cc1ccc2c(c1)c1c(c(=O)n(-c3ccccc3)c(=O)n1CC(=O)N1CCCC1)n2C,0.7,·,·,12.9%,·,·
COc1ccc(O)c(CN2CCCC(N3CCc4ccccc4C3)C2)c1 (configuration not stated),61.8,11.7µM*,-8.2%,-8.9%,5.0%,?
Cc1ccc(Cn2c(=O)n(-c3ccccc3)c(=O)c3ccc(C(=O)NCc4ccco4)cc32)cc1,-60.9*,?,5.8%[8.37 µM],2.1%,1.4%,97.7%
COC(=O)[C@H]1C[C@@]2(O)CN(S(=O)(=O)c3ccc(C)cc3)C[C@@]2(OC(=O)NCc2ccccc2)C[C@H]1C(=O)OC,-18.5,·,·,·,·,·
COc1ccc(C)cc1Nc1c2c(nc3ccccc13)CCC2,-88.5*,·,?,4.1%,-1.0%,49.4%
COC(=O)C1=CN(C(C)C)C=C(C(=O)OC)C1c1cccc(OC)c1,-19.0,?,40.3%,-1.3%,-1.4%,121.8%
CCCc1nnc(NC(=O)c2nc(S(=O)(=O)Cc3cccc(C)c3)ncc2Cl)s1,-100.9*,-6.1%,?,35.5µM*,1.4%,?
Cn1c(=O)c2[nH]c(-c3ccccc3)c(O)c2n(C)c1=O,-21.6,-14.7%,9.3%,-16.9%,-1.5%,0.0%
COc1ccc(N(CN2C(=O)c3ccccc3C2=O)C(=O)C(C)C)cc1,-3.0,-14.7%,27.5%,5.5%,4.3%,?
CCSc1nnc(NC(=O)C2Cc3ccccc3CN2S(=O)(=O)CC)s1 (configuration not stated),24.3,-6.7%,-6.9%,3.3%,3.1%,13.1µM*
COc1ccc(C(=O)NCCN2CCOCC2)cc1S(=O)(=O)Nc1ccc(C)cc1,21.9,-3.3%,-5.8%,3.6%,-1.1%,-23.4%
COc1ccc(N2CCC(CNC(=S)Nc3ccc(C)cc3C)C2)cc1 (configuration not stated),-18.2,8.28µM*,?,-1.8%,-1.1%,?
c1cnc2c(-c3ccc4nccn4c3)cccc2c1,21.8,·,·,·,·,·
CCCCn1c(NC(=O)c2ccccc2)c(C#N)c2nc3ccccc3nc21,-66.7*,5.86µM*,?,-14.8%,-19.9%,·
CC1CCN(Cc2cc(=O)oc3ccc(C(C)C)cc23)CC1,?,3.29µM*,?,-6.5%,0.9%,1.85µM*
CCCNC(=O)c1ccccc1NC(=O)C1=CSCCO1,-33.1,5.1%,-11.9%,8.2%,-1.9%,14.7µM*
OC(CNCc1ccc(F)cc1)(c1ccccc1)c1ccc(F)cc1 (configuration not stated),70.1,2.62µM*,-10.3%,-3.0%,5.1%,1.65µM*
Cc1ccccc1/C=C/C12NC(=O)CN1c1ccccc1C2(C)C (configuration not stated),-11.4,?,-20.9%,7.6%,0.0%,?
COc1ccc(S(=O)(=O)N2CCCCC2)cc1N(C)S(=O)(=O)c1ccccc1,20.4,-27.1%,·,1.5%,-2.0%,255.6%
Cn1c(/C=C/c2ccccc2)nc2ccccc2c1=O,-21.3,17.5%,?,-18.2%,1.6%,-19.1%
CCOc1ccc(OCCC(=O)N(CCC2=CCCCC2)c2c(N)n(Cc3ccccc3)c(=O)[nH]c2=O)cc1,-30.4,?,?,-4.0%,-5.2%,-4.0%
CCCCCCN(C(=O)CCCN1C(=O)NC(c2ccc(-c3ccccc3)cc2)C(C(=O)OCc2ccccc2)=C1C)C(C)C(=O)NCCCC (configuration not stated),10.4,·,?,·,16.4%,·
SMILES,HCMV antiviral,Pf growth 48h,HCV inh,Sm TGR block,SARS PLpro yeast,Pf growth 96h
CCOc1cccc(C(=O)Nc2cccc(C(=O)NC(C)(C)C)c2)c1,-23.6,-5.6%,?,0.8%,-2.0%,8.4%
COc1cccc(C(=O)Nc2cccc(-c3nnc(-c4ccco4)o3)c2)c1,?,·,22.4µM*,10.1%,0.8%,?
Cc1ccc(NC(=O)CSc2nnc(-c3cccnc3)s2)cc1,10.9,1.3%,-0.3%,-3.7%,-2.7%,0.0%
CC(C)CCn1c(=O)c2cccnc2n(CC(=O)Nc2ccc(F)cc2)c1=O,13.1,·,·,7.4%,·,·
c1ccc2c(Cn3ccnc3)cccc2c1,1.3,?,24.1%,0.7%,1.0%,?
Cc1ccc(NC(=O)c2sc3nc4n(c(=O)c3c2C)CCCCC4)c(Br)c1,8.9,·,·,-4.6%,·,·
C=CCn1c(=O)c2ccc(C(=O)NCc3ccccc3)cc2n(Cc2ccc(C)cc2)c1=O,-33.5,26.5%,1.6%[8.37 µM],-8.8%,-1.7%,2.33µM*
N#Cc1cccc(NC(=O)c2cc(C3CCCCN3C(=O)c3cccs3)on2)c1 (configuration not stated),-4.1,·,·,·,·,·
O=C(O)c1ccc(CSc2nc3ccc(N4C(=O)C5C6C=CC(C6)C5C4=O)cc3s2)cc1 (configuration not stated),35.8,-8.2%,11.3%,2.6%,10.9%,-24.1%
COc1cccc(-c2cn(-c3cccc(C(F)(F)F)c3)c(=S)[nH]2)c1,?,10.4µM*,?,0.3%,1.2%,?
CCOC(=O)c1c(NC(=O)CSc2nnc(-c3ccccc3)n2CC)sc(C(C)=O)c1C,19.4,?,?,-15.2%,-2.4%,?
CSc1ccc(/C=C/c2ccc3cccc(O)c3n2)cc1,-66.1*,-18.9%,?,6.7%,-23.8%,-25.9%
Cc1ccccc1N1C(=O)CC(Nc2ccc3c(c2)OCO3)C1=O (configuration not stated),-2.9,18.5%,-5.4%,?,13.8%,11.9%
COC(=O)c1ccc(C(NC(=O)c2cccnc2)NC(=O)c2cccnc2)cc1,-23.9,154.1%,15.0%,0.9%,1.2%,33.7%
CCc1ccc(-c2nc(CS(=O)CC(=O)NCCc3ccc(C)cc3)c(C)o2)cc1 (configuration not stated),-15.7,·,·,22.4µM*,·,·
